These results are taken from the supplement of paper PMC12808144.

Unmarked numbers belong to inactive results.

For assay [1], the system named is Mel-DCC-11. Nature of the assay: cell viability relative to DMSO control (fraction of DMSO control); higher = less cytotoxic, active = 0.5 or less. The conditions noted are these: 1 µM; 120 h. A digest of the protocol:
(§1)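 Cells in 40 µl per well went into 384-well plates pre-spotted acoustically with a TargetMol library of 315 approved anti-cancer drugs, each at 1 µM in duplicate, for 120 h. Seeding was 2500/well for NHEM-hTERT immortalized melanocytes and 1500/well for patient-derived Mel-DCC-11 and its resistant subline Mel-DCC-11-R, which was run alone and with 8 µM of its selecting drug. Luminescence was read with ATPlite 1step. Viability was normalised to vehicle-treated controls and averaged over duplicates.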

For assay [2], the system named is NHEM-hTERT. The description is as above. As to conditions: 1 µM; 120 h. An outline of the steps: as §1
Assay [3] relates to Mel-DCC-11-R. Nature of the assay: cell viability relative to DMSO control (fraction of DMSO control); higher = less cytotoxic, active = 0.8 or less. The conditions noted are these: 1 µM, 120 h. A digest of the protocol: as §1

Consider `Nc1nc([O-])c2c(CCc3ccc(C(=O)N[C@@H](CCC(=O)[O-])C(=O)[O-])cc3)c[nH]c2n1.[Na+].[Na+]` [Pemetrexed disodium], for which the cell viability was 0.857 in assay [1], 1.05 in assay [2], 0.818 in assay [3] (vemurafenib co-treatment 0 µM) and 0.881 in assay [3] (vemurafenib co-treatment 8 µM).
The corresponding values for `Cc1ccc(-c2ncc(Cl)cc2-c2ccc(S(C)(=O)=O)cc2)cn1` [Etoricoxib] are 1.11, 1.17, 1.11 and 1.06.
The corresponding values for `CC(O)(P(=O)(O)O)P(=O)(O)O` [Etidronate] are 0.821, 1.15, 1.12 and 0.981.
The corresponding values for `CC(C)C(=O)Nc1ccc([N+](=O)[O-])c(C(F)(F)F)c1` [Flutamide] are 1.26, 1.25, 1.1 and 1.21.
Consider `CC(C)(CO)c1cc2cc(NC(=O)C3(c4ccc5c(c4)OC(F)(F)O5)CC3)c(F)cc2n1C[C@@H](O)CO`, for which the cell viability in assay [1] is 1.01; in assay [2], 1.06; in assay [3] (vemurafenib co-treatment 0 µM), 1.18; in assay [3] (vemurafenib co-treatment 8 µM), 1.07.
With `CS(=O)(=O)CCNCc1ccc(-c2ccc3ncnc(Nc4ccc(OCc5cccc(F)c5)c(Cl)c4)c3c2)o1` [Lapatinib], in assay [2], the cell viability is 0.822.
`CC(=O)c1c(C)c2cnc(Nc3ccc(N4CCNCC4)cn3)nc2n(C2CCCC2)c1=O.O=S(=O)(O)CCO` [Palbociclib Isethionate]: the cell viability in assay [2] was 1.03.
With `CC(=O)O[C@]1(C(C)=O)CC[C@H]2[C@@H]3C=C(C)C4=CC(=O)CC[C@]4(C)[C@H]3CC[C@@]21C` [Megestrol acetate], the cell viability in assay [1] is 1.35; in assay [2], 1.04; in assay [3] (vemurafenib co-treatment 0 µM) it was 1.13; in assay [3] (vemurafenib co-treatment 8 µM), 1.
For `CC/C(=C(\c1ccc(O)cc1)c1ccc(OCCNC)cc1)c1ccccc1` [(E/Z)-Endoxifen], the cell viability in assay [1] is 1.05; in assay [2], 0.88; in assay [3] (vemurafenib co-treatment 0 µM), 1.15; in assay [3] (vemurafenib co-treatment 8 µM) it was 1.14.
For the compound `O=C(CCCCCCC(=O)Nc1ccccc1)NO` [Vorinostat], the cell viability was 1.05 in assay [1], 0.871 in assay [2], 0.923 in assay [3] (vemurafenib co-treatment 0 µM) and 1.04 in assay [3] (vemurafenib co-treatment 8 µM).
Consider `O=c1cc(-c2ccc(O)cc2)oc2cc(O)cc(O)c12` [Apigenin], for which, in assay [2], the cell viability is 1.09.
`Nc1nc(Cl)nc2c1ncn2[C@@H]1O[C@H](CO)[C@@H](O)[C@@H]1F` [Clofarabine]: the cell viability was 0.59 in assay [1], 0.53 in assay [2], 0.91 in assay [3] (vemurafenib co-treatment 0 µM) and 0.67 (active) in assay [3] (vemurafenib co-treatment 8 µM).
Turning to `Cl.Cl.O=C1c2c(O)ccc(O)c2C(=O)c2c(NCCNCCO)ccc(NCCNCCO)c21` [Mitoxantrone hydrochloride], the cell viability in assay [2] was 0.797.
With `O=C(O)C1CSCN1` (configuration not stated) [Thioproline], the cell viability in assay [2] was 1.17.
Consider `C=CC(=O)Nc1cccc(Nc2nc(Nc3ccc(N4CCN(C(C)=O)CC4)cc3OC)ncc2C(F)(F)F)c1` [Rociletinib], for which the cell viability in assay [1] is 0.95; in assay [2], 0.71; in assay [3] (vemurafenib co-treatment 0 µM), 0.855; in assay [3] (vemurafenib co-treatment 8 µM) it was 0.836.
The corresponding values for `CC1=C(CC(=O)O)c2cc(F)ccc2/C1=C\c1ccc(S(C)=O)cc1` (configuration not stated) [Sulindac] are 0.701, 0.963, 0.986 and 1.03.
On the same counts, the results for `CCN1CCN(Cc2ccc(Nc3ncc(F)c(-c4cc(F)c5nc(C)n(C(C)C)c5c4)n3)nc2)CC1.CS(=O)(=O)O` [abemaciclib mesylate] are 0.731, 0.896, 1.8 and 0.723 (active).
In the case of `CC(=O)c1c(C)c2cnc(Nc3ccc(N4CCNCC4)cn3)nc2n(C2CCCC2)c1=O` [Palbociclib], the cell viability in assay [2] is 0.993.
For the compound `O=c1[nH]cc(F)c(=O)[nH]1` [Fluorouracil], the cell viability in assay [1] is 1.46; in assay [2], 1.01; in assay [3] (vemurafenib co-treatment 0 µM) it was 1.14; in assay [3] (vemurafenib co-treatment 8 µM), 1.06.
Consider `Cc1cn(-c2cc(NC(=O)c3ccc(C)c(Nc4nccc(-c5cccnc5)n4)c3)cc(C(F)(F)F)c2)cn1` [Nilotinib], for which the cell viability in assay [2] was 0.969.
Regarding `NC1CCCCC1N.O=C([O-])C(=O)[O-].[Pt+2]` (configuration not stated) [Oxaliplatin], the cell viability was 1.09 in assay [1], 1.05 in assay [2], 1.01 in assay [3] (vemurafenib co-treatment 0 µM) and 1.12 in assay [3] (vemurafenib co-treatment 8 µM).
`CNCc1ccc(-c2[nH]c3cc(F)cc4c3c2CCNC4=O)cc1.O=P(O)(O)O` [Rucaparib Phosphate]: the cell viability in assay [1] is 1.1; in assay [2], 0.996; in assay [3] (vemurafenib co-treatment 0 µM), 0.916; in assay [3] (vemurafenib co-treatment 8 µM), 1.11.
